# The list is not random: actives were taken first. Their share in the collection is about 5.1%.
# MPTP inh: mitochondrial permeability transition pore inhibitors, primary screen, biochemical, isolated mouse mitochondria, absorbance; inhibition, % at 10 µM; Ca2+ swelling absorbance, 30 min; 360,000 compounds, 1.4% hits;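 active = inhibition of 50% or more, scaled per plate between neutral and stimulator controls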;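 also: 0% = DMSO wells given calcium and 100% = 1 mM EGTA wells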
# CRFBP-R2 agonist: agonists of CRF-BP/CRF-R2 complex, primary screen, cell-based, HEK293, calcium dye fluorescence, uHTS | calcium dye fluorescence (FLIPR); percent of saturating CRF peptide response | activation, % at 13.2 µM | 350,000 compounds, 0.46% hits | AID 588473, 2011;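 active = activation of at least 50%, plus an integration ratio under a set limit after plate pattern correction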;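 also: plate controls were neutral control wells without compound for no effect and CRF at EC100 for full effect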
# TMEM16A act: TMEM16A chloride channel activators or potentiators, primary screen, cell-based, HTS; HEK293 TMEM16A/YFP-H148Q/I152L, iodide quench fluorescence; active compounds read low; AID 623877, 2012; 340,000 compounds, 0.3% hits; B-score at 10 µM;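 active = fluorescence-ratio B-score plate-corrected deviation score at least 3 library SD below zero, with starting fluorescence score within 5 deviations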;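 also: channel opened by trigger with iodide after compound preincubation; score built on the fluorescence ratio of max minus min over baseline; more negative score means more quench and so TMEM16A activation or potentiation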
# Target sequence (Q8BHY3 whole entry, looked up): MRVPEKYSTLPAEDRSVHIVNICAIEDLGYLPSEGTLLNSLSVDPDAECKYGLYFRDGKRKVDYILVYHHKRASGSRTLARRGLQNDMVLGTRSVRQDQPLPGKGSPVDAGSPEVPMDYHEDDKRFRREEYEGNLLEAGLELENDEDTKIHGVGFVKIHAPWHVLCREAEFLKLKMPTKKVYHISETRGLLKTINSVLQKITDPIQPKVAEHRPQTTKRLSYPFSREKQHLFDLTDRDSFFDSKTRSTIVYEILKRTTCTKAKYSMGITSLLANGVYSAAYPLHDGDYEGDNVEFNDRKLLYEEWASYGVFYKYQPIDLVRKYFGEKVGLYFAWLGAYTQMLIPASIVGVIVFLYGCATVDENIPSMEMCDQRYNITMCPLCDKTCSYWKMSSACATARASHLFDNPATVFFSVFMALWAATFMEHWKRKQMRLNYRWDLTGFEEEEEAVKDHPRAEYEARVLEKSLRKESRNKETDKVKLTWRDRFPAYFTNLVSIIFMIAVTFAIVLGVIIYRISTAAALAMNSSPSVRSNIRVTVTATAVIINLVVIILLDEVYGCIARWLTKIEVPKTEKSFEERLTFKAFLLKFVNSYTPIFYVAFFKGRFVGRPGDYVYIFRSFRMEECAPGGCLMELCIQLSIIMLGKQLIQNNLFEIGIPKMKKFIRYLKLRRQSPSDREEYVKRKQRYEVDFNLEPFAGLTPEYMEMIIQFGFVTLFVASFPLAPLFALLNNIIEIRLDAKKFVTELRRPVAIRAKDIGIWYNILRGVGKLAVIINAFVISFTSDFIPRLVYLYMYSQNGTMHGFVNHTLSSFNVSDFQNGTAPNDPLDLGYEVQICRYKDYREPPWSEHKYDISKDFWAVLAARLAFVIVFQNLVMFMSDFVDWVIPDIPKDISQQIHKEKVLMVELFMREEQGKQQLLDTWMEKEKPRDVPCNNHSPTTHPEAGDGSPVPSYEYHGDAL
# GRIN3A LBD mod: binders of NR3A ligand-binding domain, primary screen, biophysical, differential scanning fluorimetry, uHTS | NR3A LBD differential scanning fluorimetry, Tm shift; 0% = protein alone, 100% = glycine-bound protein | Tm shift relative to glycine control, % at 25 µM | 340,000 compounds, 2.5% hits | AID 1259313, 2017;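 active = melting temperature shift of at least 10% of the positive control shift, at one fixed dose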
# CRFR2-BP antag: antagonists of CRF-BP/CRF-R2 complex, primary screen, cell-based, HEK293, calcium dye fluorescence, uHTS | CRF-induced calcium fluorescence | inhibition, % at 11.8 µM | 350,000 compounds, 0.59% hits | AID 588475, 2011;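 active = inhibition of the ligand-induced calcium signal above about 50% at the single tested concentration, limit read from the data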
# TMEM16A inh: TMEM16A chloride channel inhibitors, primary screen, cell-based, HTS. normalized B-score (activity score, 25-100; higher = stronger inhibition) at 10 µM. Anoctamin-1 (Mus musculus), Q8BHY3. AID 588511, 2011. HEK293 TMEM16A/YFP iodide influx fluorescence, ionomycin. 310,000 compounds, 1.2% hits;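 active = ratio plate-corrected score three or more library SD toward inhibition, starting fluorescence score within five deviations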;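 also: score derived from kinetic fluorescence span divided by baseline fluorescence per well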
# An asterisk follows results filed as active; i = inactive; · = no result given.
SMILES,MPTP inh,CRFBP-R2 agonist,TMEM16A act,GRIN3A LBD mod,CRFR2-BP antag,TMEM16A inh
CCc1nc2ccc(C(=O)N3CCN(C(=O)c4ccco4)CC3)cn2c1N(CC)CCOC,-0.2,·,·,·,·,·
CCOc1cccc(C(=O)Nc2ccc3[nH]ncc3c2)c1,3.0,-0.2,i,15.3*,-12.4,i
COc1cc(C(=O)NC2CC(C)(C)Cc3c2cnn3-c2ccccc2)cc(OC)c1OC (stereo unspecified),0.6,0.0,i,-0.8,57.2*,i
O=C(O)c1ccc(N=Cc2c(O)ccc3ccccc23)cc1,-0.4,-0.1,i,0.3,3.2,i
CC1(C(=O)Nc2ccccc2)CCN1C(=O)C1(c2ccccc2)CC1 (stereo unspecified),1.8,·,·,·,·,·
Cc1ccc(S(=O)(=O)N(CC(=O)O)Cc2ccco2)cc1,0.2,-1.9,i,-1.0,-0.8,i
O=C(c1cc(COc2ccc(F)cc2Cl)on1)N1CCC(c2ccncc2)CC1,29.7,-0.8,i,-0.9,19.0,25*
COc1cc2c(cc1OC)C1=NC(=O)CN1C(SCc1ccccc1C)=N2,16.2,-0.2,i,25.9*,2.7,i
CC1CCc2c(sc(NC(=O)Cn3nc(C(F)(F)F)c4c3CCCCC4)c2C#N)C1 (stereo unspecified),16.5,-1.3,i,15.6*,0.0,i
Cc1cccc(N2CCN(C(=O)CCCCCn3c(=S)[nH]c4ccc(N5CCOCC5)cc4c3=O)CC2)c1C,0.1,-0.4,i,-3.0,1.8,i
Cc1ccc(C(=O)Nc2cccc([N+](=O)[O-])c2)cc1S(=O)(=O)Nc1ccc(NC(=O)c2ccccc2)cc1,2.8,-3.2,i,35.9*,8.4,i
CN(C)c1ncc(S(=O)(=O)c2ccc(Cl)cc2)c(-c2ccc(Cl)cc2Cl)n1,2.3,3.2,-7.69*,0.4,56.3*,i
O=c1/c(=C/c2ccccn2)sc2nc3ccccc3n12,-2.2,4.5,i,1.8,-12.4,i
CCN1C(=O)C(CC(=O)Nc2ccc(OC)cc2)N(CCc2ccccc2F)C1=S (stereo unspecified),10.5,1.3,i,-2.1,-12.0,i
CNC(=S)N(Cc1ccc2c(c1)OCO2)C1CC(=O)N(c2ccc(F)cc2)C1=O (stereo unspecified),0.5,-2.0,i,22.3*,-6.2,i
Cc1cc(NC(=O)/C=C/c2ccccc2Cl)n(-c2nc3ccccc3[nH]2)n1,4.8,3.2,i,15.9*,-42.0,i
Cc1[nH]nc(-c2ccc(OCc3cnn(-c4ccccc4)c3)cc2O)c1Oc1ccc(F)cc1,6.5,0.9,i,20.3*,-6.5,i
COC(=O)CSC1=C(C#N)C(c2ccc(Cl)cc2)C(C(=O)OC)C(=O)N1 (stereo unspecified),-3.9,-1.4,·,3.5,58.1*,i
O=C(COC(=O)CCNS(=O)(=O)c1ccccc1)NC(=O)Cc1ccccc1,-1.8,0.0,i,1.1,-3.2,·
CCOC(=O)c1nn(-c2ccccc2C)c2nc(Nc3ccccc3)cc(=O)n12,-0.6,6.8,i,13.4*,-8.6,i
CCOC(=O)c1cnc2ccc(C)cc2c1Sc1ccccc1,-0.1,-1.3,i,0.5,4.9,i
CCNS(=O)(=O)c1ccc(NC(=O)Nc2ccc3c(c2)OCO3)cc1,0.1,-1.2,i,24.6*,-9.9,i
CC(C)(C)c1ccc(S(=O)(=O)NC(=O)C2(C)CCN2C(=O)Cc2cccs2)cc1 (stereo unspecified),5.2,·,·,·,·,·
O=C(Cc1c(O)c2ccccc2[nH]c1=O)N(Cc1ccccc1)Cc1ccccc1,1.3,0.9,i,-0.7,-4.7,i
COc1ccc(Cl)cc1-c1cc(C(=O)Nc2ccccc2)[nH]n1,1.6,·,·,·,·,·
SMILES,MPTP inh,CRFBP-R2 agonist,TMEM16A act,GRIN3A LBD mod,CRFR2-BP antag,TMEM16A inh
O=c1cc(-c2ccccc2)oc2cc(O)cc(O)c12,1.2,-1.4,i,-8.3,5.9,i
COc1ccc(C(=O)N/N=C/c2ccc(OC(=O)c3ccccc3)cc2)cc1,1.0,-1.1,i,1.4,5.6,i
O=C(Nc1ccccc1C(=O)N/N=C/c1ccco1)c1ccccc1Cl,-2.2,-1.6,i,-1.2,-4.8,100*
O=C1OCCN1C(=O)[C@H]1[C@H](c2ccc(Cl)cc2)C(c2ccc(F)cc2)=NN1c1ccc(Br)cc1,1.1,0.7,i,18.1*,-3.9,·
Cc1nc(-c2cccc(NC(=O)c3ccc(-n4nccc4C)cc3)c2)cs1,-1.3,0.6,i,23.1*,-14.8,·
O=C1CC(C(=O)N2CCN(c3ccccc3)CC2)CN1Cc1ccccc1 (stereo unspecified),-1.2,0.5,i,-0.8,-2.2,·
CC(=O)NC1=C(NC2CCS(=O)(=O)C2)C(=O)c2ccccc2C1=O (stereo unspecified),2.0,-1.6,i,13.1*,-7.1,i
COC(=O)C1=NN(C(=O)c2ccc(C)cc2)C(O)(c2ccc(Cl)cc2)C1 (stereo unspecified),·,86.3*,·,-10.0,-15.1,i
CCCNC(=O)c1ccc(CN2CCc3ccccc3C2)cc1,-3.0,-3.6,i,-9.6,84.8*,i
CC12COC3(C(=O)Nc4ccc([N+](=O)[O-])cc4)CC1CCC32C (stereo unspecified),3.1,1.1,i,16.8*,-35.9,i
CCN(CC)C(=O)C1=C(C)N(Cc2ccc(C(C)(C)C)cc2)C(=O)C(CC(=O)NC2CCCC2)C1 (stereo unspecified),-0.4,-1.2,·,·,7.0,·
COc1ccc(C(=O)N2CCN(S(=O)(=O)c3ccc4c(c3)OCCO4)CC2)cc1,0.8,-0.9,·,·,-2.3,·
Cc1ccc(/C=C(\C#N)c2nc3ccccc3[nH]2)s1,2.0,-0.9,i,18.8*,-5.5,i
CCCCc1cc(O)c(CCCC)c(O)c1,2.0,100.3*,i,-2.2,-51.0,100*
O=C(O)c1cc(S(=O)(=O)NC(CO)C(O)c2ccc([N+](=O)[O-])cc2)ccc1Br (stereo unspecified),-1.0,-1.8,i,-0.7,10.8,i
CC(C)C[C@@H](CN1CCC[C@@H]1CN1C(=O)C(=O)NC[C@@H]1Cc1ccccc1)N1C[C@H](Cc2ccccc2)N(CC2CCCCC2)C(=O)C1=O,-2.0,·,·,·,·,·
COCCNC(=S)N/N=C(\C)c1ccc(O)cc1,0.0,0.8,i,-6.0,18.4,i
Cc1ccc(N2C(=O)C3C4C=CC(CC4)C3C2=O)cc1[N+](=O)[O-] (stereo unspecified),-0.5,1.7,i,-1.6,73.0*,i

# Screens from PubChem BioAssay.
